In the OligoGym collection:

molecular target: RILPL1; test: pooled miR-30 sensor sort-seq; sequence = guide strand; settings: shRNA
Also: reference of the scale not given here.

Row | Sequence | sensor-assay potency score (higher = more potent)
1 | TTTGGCTTAAAGAAGCTTGTGT | 0.806
2 | TTGGACTTGAGCTCGTTCCTCT | -0.104
3 | TCCTGCAGCAAGAACACCTTGG | -0.555
4 | TAAATAAACATTTCTTTAGAGT | -1.18
5 | TTGGCGCGGATCTCGTCGCGTT | -1.09
6 | TTGCGCTCCTTCTCGATGCGGT | -0.346
7 | TGAGAAGTTGACATCCTTGTGG | 0.201
8 | TATTCGGTTTTCCTCTTCCATT | -1.63
9 | TTGTTTGTCCACCACCTCCTTC | -0.987
10 | TCATCTATTAGAAACAGTGATA | -1.01
11 | TTAGAAACAGTGATAGCCCTGG | 0.299
12 | TTCAGGGTGCATCTGCACCGAG | -0.831

molecular target: RIMKLA; test: as above; settings: shRNA

Row | Sequence | sensor-assay potency score (higher = more potent)
13 | TAGGAAGCCAACATTAGCATTT | -1.24
14 | TAGCATTTGCCTCACACACCAC | -0.761
15 | AAGCATAGAGCCTATGACCTGG | 0.485
16 | TGTCTGACTGCACTGAGGGTGT | -0.858
17 | TTGGACTCGACAGTCCTGGGAG | 0.0465
18 | TTGATGGTATAGACGCTCTCTG | -0.814
19 | ATCAATGCCACAGAAGTCCATG | -1.18
20 | TTTCACTAGAGGTAGACCCACT | -0.539
21 | TAATGTTGTAGCCAGGTTCGGG | -0.494
22 | TCACACACCACAAAGGAGCCAT | 0.0799
23 | TCACTGTCTGACTGCACTGAGG | -1.83
24 | TAGTCCTCGCGGATGCGCCGGT | -0.762

molecular target: RIN3; test: as above; settings: shRNA

Row | Sequence | sensor-assay potency score (higher = more potent)
25 | TATTCGAGCACCTCGGCCGAGC | -1.09
26 | TGTCTAGCTGCTTCTTGCCGGG | -0.191
27 | TTTGCCAACAACTGGAACCGGA | -0.35
28 | TAGATGAGTTTGCAGGTCTTGA | -0.805
29 | TTGCCAACAACTGGAACCGGAC | -1.3
30 | TTCCTTAATGGTGTATTCGAGC | -0.939
31 | TTGAGCTGGGTCATCATGGTGC | 0.23
32 | TGTTTTGATGAGCTTCTCCAGG | -1.05
33 | TTTGATGAGCTTCTCCAGGATG | -0.966
34 | ATCTCCTGCAGCATCTCCGTGC | -0.98
35 | TAAGTCTCTACTGACACAGTAG | -0.266
36 | TAACTGGTTCTCCTTGAGCTGC | -1.24

molecular target: RIT1; test: as above; settings: shRNA

Row | Sequence | sensor-assay potency score (higher = more potent)
37 | TATAGTAGCGGTATGCAGCAGA | 0.384
38 | TAAACTCTGCCTGTCCAGCTGT | 0.108
39 | TTATAAGCATCTTCAATGGTGG | -0.101
40 | TTAGCCTCTTCCATACACTGTT | -0.476
